According to the supplement of paper PMC7156485:
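Note: TDF is a line of transformed human dermal fibroblasts of mesenchymal origin.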

These molecules were tested on TDF (assay: H1.0 immunofluorescence intensity relative to DMSO (% of DMSO); higher = stronger H1.0 induction, active = 120 or more). Conditions: concentration: 10 µM; 24 h.
Summary of the method: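 For HCC1569 and TDF cells, compounds at 10 µM were applied for 24 h at 37 °C in triplicate in 384-well plates. Cells were fixed in 3.7% formaldehyde, stained for H1.0 and with DAPI, and imaged at ×10 over six fields per well. The endpoint, H1.0 nuclear intensity or cell number, is shown as percent of the plate control using the median of replicates. Positional effects were smoothed for HCC1569 only.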
`CCN1CC2(COC)CCC(O)C34C5CC6C(OC)CC(O)(C(CC23)C14)C5C6OC(C)=O` (stereo not given) [Condelphine] was tested, and the H1.0 immunofluorescence intensity was 98.6 (inactive).
With `COc1cc2c(c(OC)c1OC)-c1ccc(SC)c(=O)cc1C(NC(C)=O)CC2` (stereo not given) [Thiocolchicine] the H1.0 immunofluorescence intensity was 187 (active).
In the case of `Br.CN1C2CC(OC(=O)C(CO)c3ccccc3)CC1C1OC12` (single isomer, unassigned; (-)) [(-)-Scopolamine hydrobromide], the H1.0 immunofluorescence intensity is reported as 97.6 (inactive).
`C[N+](C)(C)CC(=O)O.[Cl-]` [Betaine hydrochloride] was tested, and the H1.0 immunofluorescence intensity was 89.4 (inactive).
With `COc1cc2c(c(OC)c1OC)-c1ccc(OC)c(=O)cc1C(NC(C)=O)CC2` (stereo not given) [Colchicine] the H1.0 immunofluorescence intensity was 168 (active).
In the case of `Cl.c1ccc(C2CC2)c(OCC2=NCCN2)c1` [Cirazoline hydrochloride], the H1.0 immunofluorescence intensity is reported as 90.7 (inactive).
For `Cl.O=C1CCC2(O)C3Cc4ccc(O)c5c4C2(CCN3CC2CC2)C1O5` (stereo not given) [Naltrexone.HCl], the H1.0 immunofluorescence intensity was 90.5 (inactive).
With `CCC(C)CC(C)N` (stereo not given) [1,3-dimethylpentylamine] the H1.0 immunofluorescence intensity was 99 (inactive).
With `CN1C2CCC1CC(OC(=O)C(CO)c1ccccc1)C2.CN1C2CCC1CC(OC(=O)C(CO)c1ccccc1)C2.O.O=S(=O)(O)O` (stereo not given) [Atropine sulfate] the H1.0 immunofluorescence intensity was 91.8 (inactive).
In the case of `CCN(CCCl)Cc1ccccc1Br.Cl` [DSP-4 hydrochloride], the H1.0 immunofluorescence intensity is reported as 92.8 (inactive).
With `COc1cc(C2c3cc4c(cc3C(O)C3COC(=O)C23)OCO4)cc(OC)c1O` (stereo not given) [4'-Demethylpipodophyllotoxin] the H1.0 immunofluorescence intensity was 157 (active).
In the case of `CCCCCCCCCCCCCCCCOCC(COP(=O)([O-])OCC[N+](C)(C)C)OC(C)=O` (stereo not given), the H1.0 immunofluorescence intensity is reported as 99.6 (inactive).
For `C=CCN1CCC23c4c5ccc(O)c4OC2C(=NN=C2CCC4(O)C6Cc7ccc(O)c8c7C4(CCN6CC=C)C2O8)CCC3(O)C1C5.Cl.Cl` (stereo not given) [Naloxonazine dihydrochloride], the H1.0 immunofluorescence intensity was 126 (active).
For `CC1OC(=O)C2CC3CCCCC3C(C=CC3CCCC(C)N3C)C12` (single isomer, unassigned; (+)) [(+)-Himbacine], the H1.0 immunofluorescence intensity was 91 (inactive).
`CCCN1CCCC2Cc3[nH]ncc3CC21.Cl` (single isomer, unassigned; (-)) [(-)-Quinpirole hydrochloride] was tested, and the H1.0 immunofluorescence intensity was 87.5 (inactive).
`CC1=CC(=O)c2c(O)cccc2C1=O` [Plumbagin] was tested, and the H1.0 immunofluorescence intensity was 109 (inactive).
For `NC(Cn1ccc(=O)[nH]c1=O)C(=O)O` (stereo not drawn) [S(-)-Willardiine], the H1.0 immunofluorescence intensity was 97.7 (inactive).
In the case of `NCCN(CCN)N(O)N=O` [1,1-bis(2-aminoethyl)-2-hydroxy-3-oxotriazane], the H1.0 immunofluorescence intensity is reported as 93.1 (inactive).
In the case of `NCCCNCCSP(=O)(O)O` [Amifostine], the H1.0 immunofluorescence intensity is reported as 91.8 (inactive).
For `BrC1C(Br)C(Br)C(Br)C(Br)C1Br` (stereo not given), the H1.0 immunofluorescence intensity was 97 (inactive).
With `O=C1CCCN1CC#CCN1CCCC1` [Oxotremorine] the H1.0 immunofluorescence intensity was 88.5 (inactive).
In the case of `Cl.Clc1cc(I)cc(Cl)c1NC1=NCCN1` [p-Iodoclonidine hydrochloride], the H1.0 immunofluorescence intensity is reported as 94.9 (inactive).
`CCCN1CCCC2Cc3nc(N)ncc3CC21.Cl.Cl` (stereo not given) [Quinelorane dihydrochloride] was tested, and the H1.0 immunofluorescence intensity was 95 (inactive).
In the case of `COC(=O)CC(O)(CCC(C)(C)O)C(=O)OC1C(OC)=CC23CCCN2CCc2cc4c(cc2C13)OCO4` (stereo not given) [Harringtonine], the H1.0 immunofluorescence intensity is reported as 107 (inactive).
`CN1C2CCC1CC(OC(=O)C(CO)c1ccccc1)C2.CN1C2CCC1CC(OC(=O)C(CO)c1ccccc1)C2.O=S(=O)(O)O` (stereo not given) [Atropine sulfate] was tested, and the H1.0 immunofluorescence intensity was 91.7 (inactive).
`CC(=O)C1CCC2C3CCC4CC(O)CCC4(C)C3C(=O)CC12C` (stereo not drawn) [5alpha-Pregnan-3alpha-ol-11,20-dione] was tested, and the H1.0 immunofluorescence intensity was 94.1 (inactive).
With `COc1ccc2c(c1OC)C(=O)OC2C1c2cc3c(cc2CCN1C)OCO3` (single isomer, unassigned; (+)) [(+)-Hydrastine] the H1.0 immunofluorescence intensity was 96.4 (inactive).
For `CC12CCC3C(CCC4=C(O)C(=O)CCC43C)C1CCC2=O` (stereo not given) [4-Androsten-4-ol-3,17-dione], the H1.0 immunofluorescence intensity was 93.4 (inactive).
`CCN1CC2(C)CCC(OC)C34C5CC6CCC(O)(C5C(=O)O6)C(C(O)C23)C14` (stereo not given) [Heteratisine] was tested, and the H1.0 immunofluorescence intensity was 96.1 (inactive).
For `COC1=CC(=O)OC(CCc2ccc3c(c2)OCO3)C1` (stereo not given) [Dihydromethysticin], the H1.0 immunofluorescence intensity was 90.4 (inactive).
